Screening results from PubChem BioAssay.
GLA spleen mod: inhibitors or activators of human alpha-galactosidase in spleen homogenate | P06280 | human spleen homogenate, 4MU-alpha-Gal fluorescence, 40 min | Potency, µM (doses to about 80 µM), inactives show at the top dose activity change, negative = inhibition, hits mostly inhibitors | 240,000 tested, 0.008% active;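 note: potency is the fitted concentration of half-maximal effect; 0% = enzyme with vehicle and -100% = no enzyme basal signal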
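Fluorogenic readout (Ex 365/Em 440 nm) of 4-methylumbelliferone released from 1 mM 4-MU-alpha-galactoside by spleen homogenate, 40 min at 37C, pH 5.0. Data normalized to no-enzyme and enzyme controls; Hill-equation AC50 from compound titrations.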
GLA inh pH 4.5: alpha-galactosidase A (human) inhibition, pH 4.5. P06280. purified enzyme, 4-MU-alpha-Gal fluorescence, pH 4.5. activity change, negative = inhibition, % at 105 µM. 230,000 tested, under 10 active. AID 1467;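 note: 0% = full activity with enzyme and -100% = basal without enzyme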
HTT ATP protect: protects HTT-Q103 PC12 cells, measured by ATP. PC12 HTT-Q103 induced, cytoprotection, ATP luminescence, 40 h. Potency, µM (doses to about 56.4 µM), for inactives: cytoprotection (ATP increase), actives largely listed as activators. 230,000 tested, 0.14% active; note: potency is the fitted concentration of half-maximal effect; % of control where 0% means no effect; nearly all actives have a fitted effect of over 45% in size
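Huntington model: PC12 line, ecdysone-inducible HTTQ103 exon1–GFP, tebufenozide 100 nM. Test articles in a dose series. Endpoint luminescence from cellular ATP.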
PKM2 activator: PKM2 (human) enzyme activation; purified PKM2, Kinase-Glo ATP luminescence, activation; response scale: 0% is enzyme alone, no compound; Potency, µM (top dose mostly 57.5 µM), inactives show at the highest dose activation, actives largely listed as activators; P14618; 260,000 tested, 0.34% active; note: potency is the fitted concentration of half-maximal effect; % is set by controls: 0 for no effect and ±100 for the full control effect; nearly all actives have a fitted effect of over 55% in size
Target sequence (P14618 whole entry, looked up): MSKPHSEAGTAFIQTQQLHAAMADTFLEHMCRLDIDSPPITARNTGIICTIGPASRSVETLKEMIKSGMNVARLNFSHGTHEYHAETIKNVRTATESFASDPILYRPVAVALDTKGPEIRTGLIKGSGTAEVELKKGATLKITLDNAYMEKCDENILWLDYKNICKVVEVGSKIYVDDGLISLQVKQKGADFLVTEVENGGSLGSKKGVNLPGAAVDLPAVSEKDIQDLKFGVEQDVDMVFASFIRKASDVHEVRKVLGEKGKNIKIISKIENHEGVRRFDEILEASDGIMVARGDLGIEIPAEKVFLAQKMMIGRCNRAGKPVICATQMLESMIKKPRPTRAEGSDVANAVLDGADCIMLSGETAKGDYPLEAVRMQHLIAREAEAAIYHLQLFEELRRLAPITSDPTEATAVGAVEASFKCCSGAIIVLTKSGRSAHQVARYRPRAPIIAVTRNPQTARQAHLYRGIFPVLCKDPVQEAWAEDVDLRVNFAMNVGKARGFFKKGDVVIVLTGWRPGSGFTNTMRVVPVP
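ATP formation by purified human PK-M2, quantified via coupled luciferase luminescence after 1 h at room temperature with 0.1 mM ADP and 0.5 mM PEP final.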
HTT aggregate: mutant huntingtin aggregation inhibition; PC12 HttQ103-GFP aggregates, Acumen cytometry, 40 h; Potency, µM (titrated, usually from 46.1 µM), inactives show at the top dose activity change, negative = inhibition, hits mostly inhibitors; 220,000 tested, 1.1% active; note: potency is the fitted concentration of half-maximal effect; % is set by controls: 0 for no effect and ±100 for the full control effect; nearly all actives have a fitted effect of over 60% in size
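Compounds (qHTS titration) were added to PC12 cells expressing an ecdysone-driven HTT exon 1 Q103–GFP fusion after induction with 100 nM tebufenozide. Aggregate formation was measured as GFP objects in cell lysates.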
* marks the source's active call; other numbers are inactive results; [ ] = remark or other dose. An excerpt weighted towards active compounds, which were near 1.2% of everything screened. Calls come from the whole dose curve; as a rule, active = well fitted curve in the direction sought with a large enough effect; inconclusive = small, poorly fitted or top-dose-only effect, or another doubt; inactive = no such curve, though single readings can be large; an effect the other way counts as inactive or inconclusive.

Screening COc1cccc(NC(=O)Cn2c(=O)n(CCCC(=O)NCc3ccco3)c(=O)c3ccccc32)c1 returned GLA spleen mod -8.3%, GLA inh pH 4.5 -1.5, HTT ATP protect -4.2%, PKM2 activator -5.6% and HTT aggregate 7.4%.
O=[N+]([O-])c1ccc(O)c2ncccc12 was read as GLA spleen mod -3.6%, GLA inh pH 4.5 4.6, HTT ATP protect -288.9%, PKM2 activator 26.3% and HTT aggregate 3.55µM*.
Cc1ccc(S(=O)(=O)OCC(=O)O)cc1 was read as HTT ATP protect 10.8%[10 µM].
Screening CC(=O)Nc1ccccc1NS(=O)(=O)c1ccccc1[N+](=O)[O-] returned GLA spleen mod 2.8%, GLA inh pH 4.5 -0.2, HTT ATP protect 3.5%[10 µM], PKM2 activator 39.8µM* and HTT aggregate -1.4%[9.22 µM].
For C/C(=N/NC(=O)CNC(=O)/C=C/c1ccco1)c1ccc(Cl)cc1 the results were GLA spleen mod -3.6%, GLA inh pH 4.5 2.8, HTT ATP protect -21.4%[10 µM], PKM2 activator 25.1µM* and HTT aggregate 9.7%[9.22 µM].
`CC1(C)Oc2cc3c(cc2O1)OC(C)(C)O3` gave GLA spleen mod 13.3%[17.5 µM] and HTT ATP protect -2.6%[10 µM].
For c1coc(CNc2nc3nonc3nc2NCc2ccco2)c1 the results were GLA spleen mod 2.2%, GLA inh pH 4.5 -3.0, HTT ATP protect -10.3%[10 µM], PKM2 activator -5.9% and HTT aggregate 11.2µM*.
Screening COC(=O)C1=C[C@@H](C(=O)OC)[C@@H]2C3=C(C(=O)[C@@]2(CC(C)C)NC(=O)c2ccccc2)[C@H](C)n2c(=O)n(-c4ccccc4)c(=O)n2[C@@H]3C1 returned GLA spleen mod -7.1%.
CCCNC(=O)Cn1c(=O)/c(=C\c2ccc(-c3ccc([N+](=O)[O-])cc3)o2)s/c1=C\C(=O)C(C)(C)C was read as GLA spleen mod -6.1%, GLA inh pH 4.5 -5.3, HTT ATP protect 19.9%[10 µM], PKM2 activator -2.5% and HTT aggregate 14.1µM*.
For Cc1ccc(CNC(=O)[C@]2(C(F)(F)F)C[C@H](CCc3ccccc3)CCCO2)o1 the results were GLA spleen mod 4.2%.
Screening COc1ccccc1NC(=O)N(Cc1ccco1)Cc1cc2ccc(C)c(C)c2[nH]c1=O returned GLA spleen mod -8.1%, GLA inh pH 4.5 0.3, HTT ATP protect -93.9%, PKM2 activator 15.8µM* and HTT aggregate -32.2%.
Screening C=CCn1c(NC(=O)c2ccccc2Cl)c(C#N)c2nc3ccccc3nc21 returned GLA spleen mod 3.5%, GLA inh pH 4.5 -7.2, HTT ATP protect -45.3%, PKM2 activator 17.0% and HTT aggregate 15.8µM*.
C=CCn1c(COc2ccccc2)nnc1SCC(=O)N/N=C/c1cc(Cl)ccc1O was read as GLA spleen mod -10.3%, GLA inh pH 4.5 7.9, HTT ATP protect -35.7%, PKM2 activator -4.9% and HTT aggregate 7.94µM*.
`Nc1ncnc(Nc2ccccn2)c1[N+](=O)[O-]` gave GLA spleen mod 7.0%, GLA inh pH 4.5 1.3, HTT ATP protect inconclusive, PKM2 activator -9.8% and HTT aggregate inconclusive.
Screening O=C(Nc1nnc(-c2ccco2)o1)c1ccc([N+](=O)[O-])s1 returned GLA spleen mod 0.1%, GLA inh pH 4.5 0.1, HTT ATP protect -173.3%, PKM2 activator 3.4% and HTT aggregate 11.2µM*.
For C#Cc1ccc2c(c1)C(=O)N(C)Cc1c(C(=O)OCCCOC(=O)c3ncn4c3CN(C)C(=O)c3cc(C#C)ccc3-4)ncn1-2 the results were GLA spleen mod -3.9%.
Screening CNCCCCc1cnc(C)c2[nH]c3ccccc3c12 returned GLA spleen mod 1.6%, GLA inh pH 4.5 4.6 and HTT ATP protect 3.55µM*.
`O=c1c2c(nc3c(-c4cccc(Br)c4)c[nH]n13)CCCC2` gave GLA spleen mod -1.6%, GLA inh pH 4.5 0.8, HTT ATP protect -37.3%[10 µM], PKM2 activator -0.3% and HTT aggregate 3.55µM*.
Cc1c(C(=O)O)c(O)cc2c1C(=O)c1c(O)c([C@@H]3O[C@H](CO)[C@@H](O)[C@H](O)[C@@H]3O)c(O)c(O)c1C2=O was read as HTT ATP protect -0.6%.
COc1ccc(NC(=O)c2ccc(C#N)cc2)cc1NS(=O)(=O)c1ccc(F)cc1 was read as GLA spleen mod -7.5%, GLA inh pH 4.5 0.3, HTT ATP protect 1µM*, PKM2 activator -1.9% and HTT aggregate 23.8%.
For Cc1cccc(-n2c(-c3ccncc3)n[nH]c2=S)c1 the results were GLA spleen mod -5.6%, GLA inh pH 4.5 -9.9, HTT ATP protect -0.9%[1.9 µM], PKM2 activator -28.7% and HTT aggregate 3.9%.
For COc1ccccc1C(=O)NCC(=O)N/N=C/c1cc(Br)ccc1OCc1ccccc1 the results were GLA spleen mod -6.7%, GLA inh pH 4.5 3.3, HTT ATP protect -10.1%[10 µM], PKM2 activator -1.2% and HTT aggregate -8.5%.
Screening COC(=O)NCC(c1cccnc1)N1CCN(c2ccccc2)CC1 (configuration not stated) returned GLA spleen mod 4.8%, GLA inh pH 4.5 -7.1, HTT ATP protect 15.0%[10 µM], PKM2 activator 4.9% and HTT aggregate -17.9%.
For CC1CCN(CC[C@@H]2CCCN2S(=O)(=O)c2cccc(O)c2)CC1 the results were HTT ATP protect 13.3%[1.9 µM].
Screening COc1cccc(Nc2ncc3nc(CCc4ccccc4)c(=O)n(CCC#N)c3n2)c1 returned GLA spleen mod 11.6% and HTT ATP protect -93.7%.
CCc1cc2c(nc1CC)CCN(CC/C(C)=N/O[C@@H](C)c1cn([C@@H]3COC[C@@H]3O)nn1)C2 was read as GLA spleen mod -13.1%[17.5 µM] and HTT ATP protect 1.2%[10 µM].
COc1ccc(-c2cc(C(F)F)nn2-c2ccc(S(N)(=O)=O)cc2)cc1F was read as GLA spleen mod -4.3%, GLA inh pH 4.5 -0.9, HTT ATP protect 8.91µM* and HTT aggregate 8.0%.
`CCOc1ccc(N=c2cc(-c3ccc(OC)cc3)oc3ccccc23)cc1` gave GLA spleen mod 7.1%, GLA inh pH 4.5 -7.8, HTT ATP protect -8.2%[10 µM], PKM2 activator -3.3% and HTT aggregate 3.16µM*.
For Cc1nc2ccccn2c1-c1csc(Nc2cccc(O)c2)n1 the results were GLA spleen mod 3.5%, GLA inh pH 4.5 0.7, HTT ATP protect inconclusive, PKM2 activator -5.2% and HTT aggregate 22.3%[9.22 µM].
`Cc1ccc(C2=NC(C(F)(F)F)(C(F)(F)F)c3c(n(-c4ccc(F)cc4)c(=O)[nH]c3=O)N2)cc1` gave GLA spleen mod -2.9%, GLA inh pH 4.5 -7.1, HTT ATP protect 3.1%[10 µM], PKM2 activator 4.3% and HTT aggregate inconclusive.
Screening O=Cc1ccsc1B(O)O returned GLA spleen mod 4.6%, GLA inh pH 4.5 -4.7, HTT ATP protect 7.6% and PKM2 activator -0.5%.
COC(=O)c1ccc(-c2noc(CN(C)CCC3CCCCO3)n2)cc1 (configuration not stated) was read as GLA spleen mod -6.7%, GLA inh pH 4.5 0.7, HTT ATP protect -32.6%[10 µM], PKM2 activator 0.199µM* and HTT aggregate -14.3%[9.22 µM].
